# Several values for one entry are separate records, joined by “and”; a condition that tells them apart may be missing. Identical values can stand only once. Results filed as inconclusive are left out. Activity calls are given as the source filed them. Calls come from the whole dose curve; as a rule, active = well fitted cell-killing curve with a large enough effect in the repeat runs; inconclusive = weak or mixed curves, or effect the other way; inactive = no such curve, though single readings can be large or run the other way.
# Test: qHTS assay to identify small molecule agonists of the RXR signaling pathway - cell viability counter screen (AID 1159529); note: nearly all actives have a fitted effect of over 50% in size
# Settings: RXR-alpha-bla HEK293T viability, CellTiter-Glo, 16 h; series mostly up to 76.8 µM; activity change, negative = cytotoxicity: at the top concentration
# Excerpt: National Center for Advancing Translational Sciences [NCATS]
# NIH Chemical Genomics Center [NCGC]
# U.S. Environmental Protection Agency [EPA]
# National Institutes of Environmental Health Sciences [NIEHS]
# National Toxicology Program [NTP]
# U.S. Food and Drug Administration [FDA]
# The Retinoid X receptor (RXR), a nuclear hormone receptor expressed in liver, spleen, placenta, epidermis, central nervous system. These receptors are able to form homo and heterodimers with other nuclear receptors and due to this heterodimerizing ability, RXR functions as master regulators producing diverse physiological effects. Three subtypes of RXR exist; alpha, beta and gamma. Retinoid X receptor alpha (RXR-alpha) has potential roles in metabolic signaling pathways, skin alopecia, dermal cysts, cardiac development, insulin sensitization etc. Therefore screening environmental chemicals on RXR-alpha signaling can be used for the studies focused on such therapeutic applications. For quantification of RXR-alpha ligands signaling, GeneBLAzer RXR alpha-UAS-bla HEK 293T (Life Technologies, Carlsbad, CA) cells containing a beta-lactamase reporter-gene under control of Retinoid X receptor-alpha response element were used to screen Tox21 10K library. The cytotoxicity of the Tox21 compound library against the RXR-alpha HEK 293T cell line was tested in parallel by measuring cell viability using CellTiter-Glo assay (Promega Corporation, Madison, WI) in the same wells.
# Tox21 Assay Protocol Summary:
# RXR-alpha HEK 293T cells were dispensed at 2,000 cells/6 uL of assay medium containing 2% charcoal-stripped FBS using a Multidrop Combi (ThermoFisher Scientific, Waltham, MA) dispenser. The assay was performed in black wall/clear-bottom 1536-well plates (Greiner Bio-One North America Inc. Monroe, NC). Tetraoctyl ammonium bromide was used as a positive control in the cytotoxicity screen. After the assay plates were incubated at 37 C and 5% CO2 for 5 hr, 23 nL of compounds dissolved in DMSO, positive control or DMSO only were transferred to the assay plate by a Pintool station (Kalypsys, San Diego, CA). The assay plates were incubated at 37 C and 5% CO2 for 16 hr. One uL of LiveBLAzer B/G FRET substrate (Life Technologies) was added using a Flying Reagent Dispenser (FRD) (Aurora Discovery, San Diego, CA) and the plates were incubated at room temperature for 2 hr. Fluorescence intensity (405 nm excitation, 460/530 nm emission) was measured using an Envision plate reader (PerkinElmer, Shelton, CT). For cytotoxicity, 4 uL/well of CellTiter-Glo reagent was added into the assay plates using an FRD. After 30 min incubation at room temperature, the luminescence intensity was measured using a ViewLux plate reader (PerkinElmer).
# % is set by controls: 0 for no effect and ±100 for the full control effect; potency is the fitted concentration of half-maximal effect.
SMILES,Potency,"activity change, negative = cytotoxicity"
C/C=C/C(=O)Oc1c(CCCCCC(C)C)cc([N+](=O)[O-])cc1[N+](=O)[O-],24.5 µM (active),
O=C[C@H](O)[C@H](O)[C@H](O)CO,,2.56% (inactive)
Cc1cncc(C)c1,,-0.512% (inactive)
N[C@@H](CSSC[C@H](N)C(=O)O)C(=O)O,,-20.1% [at 0.29 µM] (inactive)
C=C(C)CCCC,,1.42% (inactive)
O=S(=O)(O)CCCN1CCOCC1,,8.58% (inactive)
COc1cccc(OC)c1O,,6.73% (inactive)
O=C(Nc1ccc(Cl)cc1)Nc1ccc(Cl)c(C(F)(F)F)c1,12 µM (active),
Brc1ccccn1,,-0.494% (inactive)
CCc1ccc(C)nc1,,1.11% (inactive)
COc1cccc(O)c1,,5.07% (inactive)
CCN=c1cc2oc3cc(NCC)c(C)cc3c(-c3ccccc3C(=O)OCC)c-2cc1C,38.8 µM (active) and 49 µM (active),
ClC/C=C\CCl,,0.926% (inactive)
O=C1OC(OC(=O)c2cccnc2Nc2cccc(C(F)(F)F)c2)c2ccccc21 (stereo not given),,-17.4% [at 35.3 µM] (inactive)
C=CC/C=C/C/C=C/C/C=C/C,,6.86% (inactive)
CCCCCCCCC(C)=O,,9.48% (inactive)
CCO[Si](CCCSSSSCCC[Si](OCC)(OCC)OCC)(OCC)OCC,21.9 µM (active),
CCc1c(Br)c(Br)c(Br)c(Br)c1Br,,-13.6% (inactive)
CC(=O)OC(OC(C)=O)c1ccc([N+](=O)[O-])o1,49.8 µM (active),
COc1cc(C(=O)NS(=O)(=O)c2ccccc2C)ccc1Cc1cn(C)c2ccc(NC(=O)OC3CCCC3)cc12,,-2.4% [at 35.3 µM] (inactive)

SMILES,Potency,"activity change, negative = cytotoxicity"
CCCC(C)CCC(C)=O (stereo not given),,-2.87% (inactive)
CC1=CP(=O)(c2ccccc2)CC1 (stereo not given),,2.91% (inactive)
CCCCCCCC/C=C\CCCCCCCC(=O)OCCOC(=O)CCCCCCC/C=C\CCCCCCCC,,-13.2% (inactive)
Cc1ccc(O)cn1,,-0.538% (inactive)
CC(=O)C=O,,-2.09% (inactive)
O[C@@H](c1cc(C(F)(F)F)nc2c(C(F)(F)F)cccc12)[C@H]1CCCCN1,15.1 µM (active),
CCCCCCCCCCCCCC[n+]1ccccc1,12.3 µM (active),
O=C(O)CC(=O)O,,-1.29% (inactive)
O=C(O)c1cccc(Cl)n1,,-13.8% (inactive)
COC(=O)CC#N,,-18.3% (inactive)
CCN(CC)CCSC(=O)C(c1ccccc1)c1ccccc1,,-21.6% [at 35.3 µM] (inactive)
CCOC(=O)CN,,9.01% (inactive)
O=Cc1ccc(F)cc1,,-4.71% (inactive)
CCOCOCC,,7.05% (inactive)
CCCCCCS,,11.5% (inactive)
CCO[Si](C)(C)OCC,,-7.88% (inactive)
OCCCCl,,0.23% (inactive)
CCCC(O)C(O)CO (stereo not given),,2.03% (inactive)
O=C(Nc1ccc(Cl)c(Cl)c1)c1cc(Cl)cc(Cl)c1O,19.5 µM (active),
CCOC(=O)CC(C)O (stereo not given),,-5.68% (inactive)

# From PubChem BioAssay (Tox21)
